We go through 95 compounds from PubChem BioAssay AID2315 (National Center for Advancing Translational Sciences (NCATS), 2010).

SMILES strings stand for the structures. Out of some 290,000 compounds screened, about 27,000 (9.3%) were called active. This is one part of a sample in which actives are shown more often than they occur. Values without a mark were called inactive. Rule as the data show it: active = inhibition mostly above about 28% (no sharp cut-off); inactive = mostly below about 43%. Where a SMILES comes first, the peptide text is derived from it.

This test in a line: A qHTS for Small Molecule Inhibitors of Shiga Toxin. Also: 0% is about no effect. The note with it: Vero cells, Shiga toxin protein synthesis inhibition reporter; at 38.7 µM, active compounds read high.
As for `O=C(Nc1nnc(C2CC2)s1)C1=NN(C2CCS(=O)(=O)C2)C(=O)CC1` (stereo not given), the inhibition (usually the change of the read-out against control, counted positive when it falls) is -18%.

Consider `COC(=O)c1c(C)[nH]c(C(=O)/C=C/c2ccc(Cl)cc2)c1C`, for which the inhibition was 54.7% (active).

As to `COc1cccc(CNC(=O)c2n[nH]c3ccccc23)c1`, the inhibition was 31.3% (active).

Regarding `O=C(c1cc2nc(-c3ccccc3)cc(-c3ccccc3)n2n1)N1CCC2(CC1)OCCO2`, the inhibition was 10.6%.

With `COc1ccccc1N1CCN(c2ccc([N+](=O)[O-])nc2)CC1`, the inhibition was 34.5%.

Turning to `CS(=O)(=O)N(CC(=O)N1CCN(c2cccc(Cl)c2)CC1)c1ccccc1`, the inhibition is -4.1%.

Consider `COc1cccc2sc(NNC(=O)c3nc4ccccc4s3)nc12`, for which the inhibition is 19.2%.

Consider `CCC(CC)C(=O)Nc1c2c(nn1-c1ccc(C)cc1)CS(=O)(=O)C2`, for which the inhibition was -8.79%.

With `Cc1cccc([C@@H]2[C@@H]3C(=O)N(C)C(=O)[C@@H]3[C@@H]3C(=O)Nc4ccccc4C(=O)N23)c1`, the inhibition is -2.83%.

Turning to `COC(=O)Cc1ccc(NC(=S)NCc2ccccc2)cc1`, the inhibition was -2.18%.

For the compound `CCOC(=O)N1CCN(C(=O)c2ccc3c(c2)N(Cc2ccc(C)cc2)CCS3)CC1`, the inhibition is -7.18%.

Turning to `Cc1ccc2nc(COc3ccc(N(C)S(=O)(=O)c4ccccc4)cc3)cc(=O)n2c1`, the inhibition was 13.5%.

For `CCN1CCC(=NNC(=O)c2ccc(C)c([N+](=O)[O-])c2)CC1`, the inhibition is 14.2%.

With `COc1ccc(C(=O)NC2CCN(C(=O)Nc3ccc(F)cc3)CC2)cc1`, the inhibition was -7.18%.

With `Cc1ccc(S(=O)(=O)/N=C(/Nc2ccccn2)c2ccc(Cl)cc2)cc1`, the inhibition is 31.5% (active).

Consider `Cc1ccc(N2C(=O)C3CC3C2=O)cc1` (stereo not given), for which the inhibition is 25.6%.

Turning to `COc1ccccc1-n1c(SCC(=O)Nc2cccc(C(=O)O)c2)nnc1-c1ccccc1O`, the inhibition was 6.46%.

For `Cc1cc(Cl)c(S(=O)(=O)Nc2ccc3c(c2)OCCO3)cc1OCC(N)=O`, the inhibition was 99.8% (active).

Turning to `Cc1ccc2c(=O)cc(C(=O)NCCc3ccc(S(N)(=O)=O)cc3)oc2c1C`, the inhibition is 3.06%.

Turning to `COc1ccc(OC)c(S(=O)(=O)N2CCCC(C(=O)NCCc3ccccc3)C2)c1` (stereo not given), the inhibition is 9.04%.

As for `CCOC(=O)Cc1csc(NC(=O)C(C)(C)C)n1`, the inhibition was 86.2% (active).

Regarding `CN1CCN(c2ccc([N+](=O)[O-])c(Sc3nc4ccccc4[nH]3)c2)CC1`, the inhibition was -2.62%.

With `Cc1cccc(-n2c(C)nc3cc(C(=O)N4CCC5(CC4)OCCO5)ccc32)c1`, the inhibition is 13.6%.

Turning to `COc1ccc(NC(=O)CS(=O)(=O)c2ccccc2)cc1`, the inhibition is 28.2% (active).

Take `O=C(c1cc(-c2ccccc2O)on1)N1CCCC1`: the inhibition is 111% (active).

As for `CC(C)(C)c1ccc(C(CC(=O)O)NS(=O)(=O)Cc2ccccc2)cc1` (stereo not given), the inhibition is 17%.

As for `CCCN1CCC(=O)N(C(CSc2ccc(OC)cc2)Cc2ccccc2)CC1` (stereo not given), the inhibition is -5.53%.

Take `CCOC(=O)C1C(c2ccc(O)cc2)NC(=O)NC1(O)C(F)(F)F` (stereo not given): the inhibition is -6.9%.

Take `Cc1ccc(-c2ccnc3[nH]n(-c4ccccc4)c(=O)c23)cc1`: the inhibition is 17.7%.

Turning to `O=C(NCc1cccnc1)c1cccc(-c2cc3ccccc3oc2=O)c1`, the inhibition was 13.7%.

For the compound `COc1ccc(-n2ncc3c(N4CCCc5ccccc54)ncnc32)cc1`, the inhibition was 113% (active).

Consider `CCCn1c2ccccc2c2cnn(CC(=O)NCCCN3CCCCC3CC)c(=O)c21` (stereo not given), for which the inhibition is -4.97%.

Take `O=C(N/N=C/c1c(O)n(C2CC2)c(=S)[nH]c1=O)c1ccccc1Cl`: the inhibition was 30.7%.

As for `COc1ccccc1Oc1ccc(N2CC(C(=O)OCC(=O)c3ccc(F)cc3)CC2=O)cc1` (stereo not given), the inhibition was 7.33%.

Take `COc1ccc(Cl)cc1C(=O)NCc1cn(C)nc1C`: the inhibition is -46.7%.

In the case of `Cc1cc(=O)oc2c3c(cc(OCC(=O)NCCC(=O)N[C@@H](C)C(=O)O)c12)OC(C)(C)CC3`, the inhibition was -4.24%.

Regarding `COC(=O)c1ccc(COC(=O)c2cnc(Cl)c(Cl)c2)cc1`, the inhibition was 87.3% (active).

For the compound `COc1ccc(C(=O)NCc2nnc(SCCOc3ccccc3)n2C)cc1`, the inhibition was -8.47%.

Regarding `Cc1cc(OCc2ccc(C(=O)Nc3ccc(C(=O)O)cc3)o2)ccc1Cl`, the inhibition is 2.97%.

As to `CC1C(=O)N(Cc2ccccc2)c2ccccc2N1C(=O)c1ccccc1` (stereo not given), the inhibition is 2.9%.

On to `O=C(COC(=O)c1ccc(F)cc1)NCCCc1ccccc1`, for which the inhibition was -1.67%.

With `Cc1ccc(SCCC(=O)Nc2cc(C)on2)cc1`, the inhibition is -4.4%.

In the case of `CC(Oc1cc2oc(=O)c3c(c2cc1Cl)CCCC3)C(=O)NCc1ccncc1` (stereo not given), the inhibition was -3.65%.

Regarding `COc1ccc(C(=O)c2c(C)c(CCC#N)n3ccccc23)c(OC)c1`, the inhibition is -12.7%.

Turning to `O=Cc1c(NCCc2cccc(F)c2)c2ccccc2[nH]c1=O`, the inhibition is -25%.

On to `COc1ccc(/C=C(/CC(=O)Nc2ccc(C)cc2)c2nc3ccccc3s2)cc1`, for which the inhibition is 19.4%.

Take `COc1ccc(C2/C=C\CN(C(=O)c3ccc(C)cc3)C(Cc3ccccc3)C(=O)N2Cc2ccc(F)cc2)cc1` (stereo not given): the inhibition is 16.3%.

As for `CC(C(=O)Nc1ccc(O)c(C(=O)O)c1)N1C(=O)/C(=C/c2cccs2)SC1=S` (stereo not given), the inhibition is 5.02%.

With `Cc1oc2nc(SCC(=O)Nc3ccc(S(N)(=O)=O)cc3)nc(NC(=O)c3ccccc3)c2c1C`, the inhibition is -13.4%.

With `O=C(NCc1ccccn1)c1cc2ccccc2oc1=O`, the inhibition is 72.4% (active).

In the case of `COc1cccc(NCCC(=O)c2cccc([N+](=O)[O-])c2)c1`, the inhibition was 67.3% (active).

Take `O=C(Nn1c(-c2ccccc2)nc2ccccc2c1=O)c1ccc([N+](=O)[O-])cc1`: the inhibition is -8.82%.

On to `O=C(NCCCn1ccnc1)c1cc(-c2ccccc2)on1`, for which the inhibition is 146% (active).

With `O=C(NCc1ccncc1)C1CCN(C(=O)c2cccc(Cl)c2)CC1`, the inhibition is 4.24%.

As for `CCOC(=O)C1CCCN(C(=O)c2cncc(Br)c2)C1` (stereo not given), the inhibition is -10.3%.

Take `COc1cc(NC(=O)CSc2ccc(-c3cccnc3)nn2)cc(OC)c1`: the inhibition was 15.3%.

Consider `Cc1onc(NC(=O)c2ccc([N+](=O)[O-])o2)c1Br`, for which the inhibition was 71.2% (active).

For the compound `Cc1cc(NS(=O)(=O)c2ccc(NC(=S)NC(=O)c3ccc(F)cc3Cl)cc2)no1`, the inhibition is 16.8%.

On to `O=c1ccc2cc(S(=O)(=O)Nc3ccccc3F)ccc2o1`, for which the inhibition was -8.1%.

Take `CCn1c2ccc(F)cc2c2nnc(SCCN3CCOCC3)nc21`: the inhibition was -3.64%.

Take `O=C(Cc1cccs1)N1CCCC(c2nc(-c3ccc(S(=O)(=O)N4CCCC4)cc3)no2)C1` (stereo not given): the inhibition is -10.3%.

Take `Cc1nc2ccccc2c(-c2ccccc2)c1C(=O)c1ccccc1`: the inhibition was -2.44%.

Take `N#C/C(=C(/O)COC(=O)COc1ccc(Cl)cc1)c1nc2ccccc2[nH]1`: the inhibition was -6.24%.

Consider `CC(=O)N1CCc2cc(S(=O)(=O)NC3CCCCC3)ccc21`, for which the inhibition is -2.55%.

Consider `Cc1c(NC(=O)CSCc2ccccc2)cccc1C(=O)O`, for which the inhibition is 31.3%.

As to `N#Cc1ccc(C(=O)Nc2cccc3cccnc23)c(F)c1`, the inhibition was -0.419%.

As to `O=C(O)c1cccc2c1C(=O)N(C1CCCC1)C2`, the inhibition is -4.27%.

`COC(=O)CN1C(=O)C(C)(C)Oc2ccc(C(=O)Nc3cccc(OC)c3)cc21`: the inhibition is -0.621%.

Turning to `c1ccc2c(CSCc3nc4ccccc4[nH]3)cccc2c1`, the inhibition is 42.3%.

Consider `O=S(=O)(c1ccc(Cl)cc1)c1nc(-c2ccccc2F)oc1NCCN1CCOCC1`, for which the inhibition is -6.01%.

For the compound `COc1ccc(C(=O)NC2=NCCS2)c(OC)c1`, the inhibition is 42% (active).

With `CC1CCN(Cc2nc(-c3ccc(Cl)cc3)no2)CC1`, the inhibition was 34.4%.

As for `O=C(c1ccc(OC2CCN(C/C=C/c3ccc(F)cc3)CC2)cc1)N1CCCCC1`, the inhibition is -5.42%.

In the case of `Cc1ccc(Sc2cc(C(=O)c3ccccc3C(=O)O)ccc2[N+](=O)[O-])cc1`, the inhibition was 1.21%.

Take `Cc1ccc(C)c(NC(=O)NNC(=O)c2ccc3ccccc3c2O)c1`: the inhibition was -2.25%.

Take `O=C(CN1CCC(NC(=O)Nc2ccccc2)CC1)Nc1cccc([N+](=O)[O-])c1`: the inhibition is -6.37%.

In the case of `COc1cccc(C(=O)NNC(=O)/C=C/c2ccccc2)c1`, the inhibition is -15.7%.

On to `COCCNc1nc(N)c([N+](=O)[O-])c(N2CCCCCC2)n1`, for which the inhibition is 6.83%.

With `COc1ccc(CN2CCCC(C(=O)N3CCCCC3)C2)cc1` (stereo not given), the inhibition was -9.61%.

As to `CC(C)=NN1C(=O)c2ccccc2NC1(C)C`, the inhibition is 91.4% (active).

In the case of `O=C(N/N=C/c1cccc(O)c1)c1cc2c(ccc3ccccc32)o1`, the inhibition was 6%.

Take `O=C(NCCc1ccccc1)C(=O)NCC1OCCN1S(=O)(=O)c1cccs1` (stereo not given): the inhibition was 15.4%.

Turning to `Cc1ccc(C(=O)NNC(=O)c2cccs2)cc1`, the inhibition was 86.5% (active).

Consider `COc1cc(C(=O)NCCOC(=O)c2cccc(N(C)C)c2)cc(OC)c1OC`, for which the inhibition was -2.34%.

For the compound `COc1ccc(C2Nc3ccccc3C(=O)N2c2ccc(Cl)cc2)cc1Cn1cc([N+](=O)[O-])cn1` (stereo not given), the inhibition was 115% (active).

Turning to `Cc1ccc(Nc2c(F)c(F)c(F)c(F)c2C(=O)O)c(C)c1`, the inhibition is -5.02%.

For the compound `O=C(/C=C/c1cccs1)c1cc(Cl)ccc1OC(=O)N1CCOCC1`, the inhibition is 18.1%.

As to `COc1ccc2c(c1)c(C(=O)N/N=C/c1cccs1)c(C)n2C`, the inhibition was -4.44%.

Turning to `CC[C@H](C)[C@H](NC(=O)[C@H](Cc1cnc[nH]1)NC(=O)[C@@H](N)CCC(=O)O)C(=O)N1CCC[C@H]1C(=O)N[C@@H](C)C(=O)O` (H-EHIPA-OH), the inhibition is -0.529%.

With `CCOC(=O)C1=C(c2ccccc2)NC(=S)NC1c1ccc(Cl)cc1` (stereo not given), the inhibition is -13.4%.

Regarding `COc1cc(SC)ccc1C(=O)Nc1nc(C)cs1`, the inhibition is -19.5%.

With `N#Cc1cccc(NC(=O)CN2CCCCCC2)c1`, the inhibition is 2.24%.

`CS(=O)(=O)c1ccc2nc(NC(=O)c3ccc(Cl)nc3)sc2c1`: the inhibition is 70.7% (active).

Turning to `CCc1ccccc1OCC(=O)Nc1ccc2c(c1)OCCO2`, the inhibition is 54.9% (active).

`CN(C)Cc1c(C#N)c2ccccc2n1C`: the inhibition was -25%.
